Shown are actives, neighbours in structure and some others; about 6.8% of the full set was active somewhere.
C diff growth: C. difficile growth inhibitors, primary screen, HTS. AID 1259249, 2017. growth activity, negative = inhibition, % at 16 µg/mL (by protocol). Clostridium difficile clinical isolate growth, OD600, 24 h; stronger effect = lower value. 86,000 tested, 0.25% active;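 active = mean growth activity at or below -80% and every replicate also at or below -80%; inconclusive = mean at or below -80% but some replicate above -80%; inactive = mean growth activity above -80%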
Pf Dd2 inh: P. falciparum Dd2 growth inhibitors, primary screen, SYBR Green fluorescence, single dose replicates; 72 h; stronger effect = lower value; 94,000 tested, 2.3% active; activity change, % at 10 µM; AID 1159554, 2015; in the data active = activity change below about -80%; inconclusive = no clear call, values can overlap the other calls
Tcruzi prolif: T. cruzi intracellular proliferation inhibitors, primary screen, cell-based, beta-gal Tulahuen parasites, NIH3T3 host, luminescence; T. cruzi beta-gal in NIH3T3, GalScreen luminescence, 90 h; inhibition, % at 8.34 µM; 77,000 tested, 5.9% active; AID 624255, 2012;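 active = mean inhibition above about 93%, with at least 55% of replicates each passing it, limit read from the data, passing the limit was not always enough; inconclusive = only one of those two conditions holds; inactive = neither condition holds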
Large screens that a line does not name were inactive.

C[C@@H]1CN([C@H](C)CO)S(=O)(=O)c2ccc(C#Cc3ccccn3)cc2O[C@H]1CN(C)C	none (no result: Tcruzi prolif)
CC(C)CC#Cc1ccc2c(c1)O[C@@H](CN(C)Cc1ccc3c(c1)OCO3)[C@H](C)CN([C@@H](C)CO)S2(=O)=O	Pf Dd2 inh -81
C[C@@H]1CN([C@H](C)CO)C(=O)Cc2cc(NC(=O)CCCCCC(=O)Nc3ccccc3N)ccc2O[C@H]1CN(C)S(=O)(=O)c1cn(C)cn1	none
N#C[C@H]1[C@@H](c2ccc(-c3ccc(F)cc3)cc2)[C@H](CO)N1c1nc(-c2ccccc2)cs1	none
C[C@@H]1CCCCO[C@H](CN(C)Cc2ccc(C(F)(F)F)cc2)[C@@H](C)CN([C@@H](C)CO)C(=O)c2cc(NC(=O)Nc3ccccc3)ccc2O1	Pf Dd2 inh -82
CCNC(=O)C[C@H]1CC[C@@H]2[C@H](COC[C@@H](O)CN2Cc2ccncc2)O1	none (no result: Pf Dd2 inh)
COc1ccc2c3c([nH]c2c1)[C@H](CO)N(Cc1cc(F)ccc1F)CC31CCN(C(C)=O)CC1	Pf Dd2 inh -90 (no result: Tcruzi prolif)
CC(C)NC(=O)Nc1ccc2c(c1)C(=O)N([C@@H](C)CO)C[C@@H](C)[C@@H](CN(C)Cc1ccccc1)O2	none
C[C@@H]1CCCCO[C@@H](CN(C)C(=O)NC2CCCCC2)[C@H](C)CN([C@@H](C)CO)C(=O)c2cc(NS(=O)(=O)c3ccccc3)ccc2O1	Tcruzi prolif inconclusive
C[C@H]1CN([C@@H](C)CO)S(=O)(=O)c2ccc(C#Cc3ccccc3F)cc2O[C@H]1CN(C)C(=O)c1ccc2c(c1)OCO2	Pf Dd2 inh -88 (no result: Tcruzi prolif)
O=C(c1cccnc1)N1CCCCN2[C@H](C1)[C@@H](c1ccc(C#Cc3cccnc3)cc1)[C@@H]2CO	none
C[C@@H]1CN([C@H](C)CO)C(=O)Cc2cc(NC(=O)Nc3ccc(F)cc3)ccc2O[C@@H]1CN(C)Cc1ccccc1	none
CNC[C@H]1Oc2c(NC(=O)c3cc(C)nn3C)cccc2C(=O)N([C@H](C)CO)C[C@@H]1C	none (no result: Tcruzi prolif)
CC(C)NC(=O)NCC[C@@H]1CC[C@@H](NS(=O)(=O)c2ccccc2)[C@H](CO)O1	none (no result: Tcruzi prolif)
COc1ccc(S(=O)(=O)N(C)C[C@H]2Oc3cc(C#CC4CCCC4)ccc3S(=O)(=O)N([C@@H](C)CO)C[C@@H]2C)cc1	Pf Dd2 inh inconclusive
CCCNC(=O)C[C@H]1C[C@@H]2c3cc(NC(=O)CN(C)C)ccc3O[C@@H]2[C@H](CO)O1	none
COc1ccccc1NC(=O)N(C)C[C@@H]1OCc2cn(nn2)CCCC(=O)N([C@@H](C)CO)C[C@@H]1C	none
C[C@H]1CCCCO[C@H](CN(C)S(=O)(=O)c2cccs2)[C@@H](C)CN([C@@H](C)CO)C(=O)c2cc(NS(=O)(=O)c3cn(C)cn3)ccc2O1	none (no result: Tcruzi prolif)
O=C(C[C@@H]1C[C@H]2c3cc(NC(=O)c4cccnc4)ccc3O[C@H]2[C@H](CO)O1)NCCc1ccccc1	none
C[C@@H]1CN([C@@H](C)CO)C(=O)Cc2cc(NS(=O)(=O)c3ccc(F)cc3)ccc2O[C@H]1CN(C)S(C)(=O)=O	none
CCC(=O)Nc1ccc2c(c1)C(=O)N(C)[C@@H]1CC[C@H](CC(=O)N[C@@H](C)c3ccccc3)O[C@@H]1CO2	none
COc1cccc(S(=O)(=O)N2CCCCN3[C@@H](CO)[C@@H](c4ccc(C#CCC(C)C)cc4)[C@@H]3C2)c1	Pf Dd2 inh -84
CC(C)CC#Cc1ccc2c(c1)O[C@H](CN(C)C(=O)C1CCC1)[C@H](C)CN([C@H](C)CO)S2(=O)=O	none
C[C@H]1CCCCO[C@@H](CN(C)C(=O)C2CCCCC2)[C@@H](C)CN([C@@H](C)CO)C(=O)c2cc(NC(=O)c3ccncc3)ccc2O1	Pf Dd2 inh -81
COC(=O)C[C@H]1CC[C@H](NC(=O)Nc2ccc(C(F)(F)F)cc2)[C@@H](CO)O1	none
C[C@@H]1CCCCO[C@H](CN(C)CC2CC2)[C@H](C)CN([C@H](C)CO)C(=O)c2cc(NC(=O)Nc3ccc(C(F)(F)F)cc3)ccc2O1	Pf Dd2 inh -82
C[C@@H]1CN([C@@H](C)CO)C(=O)c2cc(NC(=O)NC3CCCCC3)ccc2O[C@H]1CN(C)C	none
C[C@H](CO)N1C[C@H](C)[C@@H](CN(C)S(=O)(=O)c2ccc(Cl)cc2)OCc2ccccc2-c2c(n(C)c3ccccc23)C1=O	Pf Dd2 inh -85 (no result: C diff growth)
CO[C@@H]1CN(C)C(=O)c2ccc(NC(=O)C3CC3)cc2OC[C@@H](C)N(Cc2cc(F)ccc2F)C[C@H]1C	Pf Dd2 inh -87.2 (no result: C diff growth)
C[C@H](CO)N1C[C@H](C)[C@H](CN(C)C)Oc2c(NS(=O)(=O)c3cccs3)cccc2C1=O	none (no result: Tcruzi prolif)
CCC(=O)N(C)C[C@@H]1Oc2cc(C#CC3CCCCC3)ccc2S(=O)(=O)N([C@H](C)CO)C[C@H]1C	none
COc1ccc(NC(=O)N(C)C[C@@H]2Oc3ccc(NC(=O)Nc4ccc(C(F)(F)F)cc4)cc3C(=O)N([C@@H](C)CO)C[C@@H]2C)cc1	none
CCCN(C)C[C@H]1OCCCC[C@@H](C)Oc2ccc(NC(=O)Nc3ccc(C(F)(F)F)cc3)cc2C(=O)N([C@H](C)CO)C[C@H]1C	C diff growth -108, Pf Dd2 inh -83
O=C(C[C@H]1CC[C@@H]2[C@H](COC[C@H](O)CN2Cc2ccc3c(c2)OCO3)O1)Nc1ccccc1	none
Cc1ccc(S(=O)(=O)N(C)C[C@H]2Oc3ccc(NC(=O)CCCCCC(=O)Nc4ccccc4N)cc3CC(=O)N([C@H](C)CO)C[C@H]2C)cc1	none
O=C(C[C@@H]1CC[C@H](NC(=O)Cc2cccnc2)[C@@H](CO)O1)Nc1ccccc1	none (no result: Tcruzi prolif)
CCCC#Cc1ccc2c(c1)[C@@H]1[C@@H](CCN1S(=O)(=O)c1ccccc1C)[C@@H](CO)N2	Pf Dd2 inh -84 (no result: Tcruzi prolif)
O=C(C[C@@H]1CC[C@@H]2[C@H](COC[C@H](O)CN2Cc2nccs2)O1)NCc1ccccc1F	none
COc1cccc(NC(=O)N(C)C[C@H]2Oc3cc(C#Cc4ccccc4)ccc3S(=O)(=O)N([C@@H](C)CO)C[C@@H]2C)c1	Pf Dd2 inh -82, Tcruzi prolif 121
CO[C@@H]1CN(C)C(=O)c2ccc(NC(=O)c3ccccc3F)cc2OC[C@H](C)N(C)C[C@@H]1C	none
COc1cccc(S(=O)(=O)Nc2ccc3c(c2)[C@@H]2C[C@@H](CC(=O)NCc4ccc(Cl)cc4)O[C@@H](CO)[C@@H]2O3)c1	none
O=C(NCC[C@@H]1CC[C@H](NC(=O)C2CCOCC2)[C@@H](CO)O1)c1ccc(F)cc1	none

Assay outcomes from PubChem.
